Sampled rows, rich in hits. Any-hit rate of the full collection: about 11%.
PNC assembly inh – blocks assembly of the perinucleolar compartment; activity change (PNC), negative = inhibition, % at 10 µM; actives 3.1% (n = 140,000); PC3M PTB-GFP, PNC prevalence imaging, 16 h; stronger effect = lower value;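 active = readout at or below -70, meaning at least 70% loss of cells showing the perinucleolar compartment, a nuclear body marking cancer cells; inconclusive = readout between -30 and a set limit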
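Read-out is percentage of cells bearing a perinucleolar compartment, from automated 20x imaging of fixed, Hoechst-stained PC3M PTB-GFP cells. Cells were seeded 4 h, then exposed 16 h to compound (23 nl of library stock) in duplicate plates.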
IMPase Li inh – membrane-permeable IMPase blocker, potentiated with lithium | CHO-M1 cells, IP1 TR-FRET (IP-One), carbachol + lithium | Potency, µM (series often up to 59.4 µM), actives largely listed as inhibitors | actives 0.35% (n = 210,000) | AID 1457; active = well fitted inhibition curve with a large enough effect; inconclusive = small, poorly fitted or top-dose-only effect; inactive = no such curve, though single readings can be large or run the other way;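 also: IP1 builds up when IMPase is blocked and the TR-FRET signal falls; nearly all actives have a fitted effect of over 50% in size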
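CHO cells stably expressing M1 receptor (2000/well) were cultured 16–30 h, then exposed to compounds with a small lithium addition for 30 min at 37C. IP1 was measured by TR-FRET competition; AC50 from Hill fits.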
IMPase inh – membrane-permeable compound that blocks inositol monophosphatase; CHO-M1 cells, IP1 accumulation, HTRF TR-FRET ratio; inhibition (IP1 accumulation), % at 46.1 µM; 120,000 tested, under 10 active; AID 901; active = well fitted curve in the direction sought with a large enough effect in the signal ratio, not every such curve was filed as active; inconclusive = small, poorly fitted or top-dose-only effect, or a change in a side signal; inactive = no such curve, though single readings can be large or run the other way; the % refers to the signal ratio;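 also: cells stimulated with carbachol in lithium chloride buffer; higher means more IMPase inhibition seen as more IP1 and lower FRET ratio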
Target sequence (P97697 whole entry, looked up): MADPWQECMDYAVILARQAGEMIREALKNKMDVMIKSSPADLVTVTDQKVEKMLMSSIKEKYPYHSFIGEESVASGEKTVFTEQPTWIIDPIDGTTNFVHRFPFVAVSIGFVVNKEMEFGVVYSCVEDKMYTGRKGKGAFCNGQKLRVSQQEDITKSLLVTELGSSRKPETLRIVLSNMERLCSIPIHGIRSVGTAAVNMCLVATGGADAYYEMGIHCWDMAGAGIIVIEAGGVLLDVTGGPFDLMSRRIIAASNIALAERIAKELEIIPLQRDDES
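The IP-One HTRF competitive assay in carbachol-stimulated CHO-M1 cells quantifies cellular IP1. Compounds spanned up to 46 uM final, and activity is expressed as AC50 from concentration-response fits of the ratio and donor data.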
HPGD inh – HPGD (human) dehydrogenase inhibition. P15428. purified HPGD, NADH fluorescence kinetic, PGE2 substrate. Potency, µM, most hits filed as inhibitors. actives 4.3% (n = 150,000). AID 894
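NADH formation kinetics: reaction with 30 uM PGE2 and 1 mM NAD+ (final), 20 nM enzyme, Tris-HCl pH 8 with Tween 20, after 15 min compound preincubation at room temperature. Fluorescence change, last versus first of five reads.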
ALDH1A1 inh-1 – blocks purified human ALDH1A1 activity. P00352. Purified ALDH1A1, NADH fluorescence, propionaldehyde substrate. Potency, µM (top dose mostly 75.3 µM), hits mostly inhibitors. actives 7.3% (n = 220,000)
Target sequence (P00352 whole entry, looked up): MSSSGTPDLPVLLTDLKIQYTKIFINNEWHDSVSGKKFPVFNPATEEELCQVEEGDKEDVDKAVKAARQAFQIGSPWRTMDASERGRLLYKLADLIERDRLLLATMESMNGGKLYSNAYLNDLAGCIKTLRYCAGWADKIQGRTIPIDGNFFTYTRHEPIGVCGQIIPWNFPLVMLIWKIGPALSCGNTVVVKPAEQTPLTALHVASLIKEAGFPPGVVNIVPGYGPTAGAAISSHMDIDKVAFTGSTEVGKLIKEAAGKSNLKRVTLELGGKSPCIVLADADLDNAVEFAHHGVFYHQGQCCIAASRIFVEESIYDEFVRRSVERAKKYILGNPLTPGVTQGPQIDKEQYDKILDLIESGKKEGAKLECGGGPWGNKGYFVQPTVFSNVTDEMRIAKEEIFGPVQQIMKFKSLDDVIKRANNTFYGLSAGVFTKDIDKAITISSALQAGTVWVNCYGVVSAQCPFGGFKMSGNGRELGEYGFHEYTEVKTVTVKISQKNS
ALDH1A1 inh-2 – Inhibits human ALDH1A1, confirmation and counter-screen. shares compounds with ALDH1A1 inh-1. purified ALDH1A1, NADH fluorescence, propionaldehyde/NAD+. Potency, µM (doses to about 57.1 µM), usual class: inhibitors. actives 90% (n = 90). AID 493210; calls by dose curve
Hits are given with their value; [ ] = dose if it differs, or a comment. Unless noted, calls follow the shape of the dose curve; as a rule, active = well fitted inhibition curve with a large enough effect (not every such curve was filed as active); inconclusive = small, poorly fitted or top-dose-only effect, or another doubt; inactive = no such curve, though single readings can be large or run the other way.

`COc1ccc(NS(=O)(=O)c2cccc(NC(=O)c3cnccn3)c2)cc1Br` gave IMPase Li inh inactive and ALDH1A1 inh-1 inactive.
`Cc1nc2cc(NC(=O)N3CCCCC3)ccc2n1C` gave PNC assembly inh -119, IMPase Li inh inactive, IMPase inh inactive, HPGD inh inactive and ALDH1A1 inh-1 inactive.
`CCN(CC)C(=O)CSc1nc2ccccc2c(=O)n1CCC(=O)NCc1ccc(F)cc1` gave PNC assembly inh inactive, IMPase Li inh inactive, IMPase inh inactive[1.84 µM], HPGD inh inconclusive, ALDH1A1 inh-1 1µM and ALDH1A1 inh-2 2µM.
For O=C(CN(Cc1ccccc1)C(=O)c1cc2c(s1)CCC2)NCc1cccs1 the results were PNC assembly inh inactive, IMPase Li inh inactive, IMPase inh inactive, HPGD inh inactive, ALDH1A1 inh-1 0.45µM and ALDH1A1 inh-2 0.071µM.
For Cc1cc(NC(=S)N(Cc2ccc(Cl)cc2)Cc2ccc(C(=O)O)cc2)ccc1Cl the results were IMPase Li inh inactive and ALDH1A1 inh-1 inactive.
`NS(=O)(=O)c1cc2c(cc1C(F)(F)F)N[C@H](Cc1ccccc1)NS2(=O)=O` gave IMPase Li inh inactive, IMPase inh inactive, HPGD inh inactive and ALDH1A1 inh-1 inactive.
O=C(CN(CCc1ccccc1)S(=O)(=O)c1ccc(Br)cc1)N/N=C/c1ccccc1C(=O)O was read as IMPase Li inh inactive and ALDH1A1 inh-1 inconclusive.
`O=C(Nc1nccs1)c1ccc2c(=O)n3c(nc2c1)CCCCC3` gave PNC assembly inh inconclusive, IMPase inh inactive and ALDH1A1 inh-1 inconclusive.
For COc1ccc([N+](=O)[O-])cc1NC(=O)C(C)N1CCN(C(=O)c2ccco2)CC1 (stereo not given) the results were IMPase Li inh inactive, ALDH1A1 inh-1 1.3µM and ALDH1A1 inh-2 3.2µM.
O=C(NC1CCCC1)O[C@@H]1C(=O)c2cc(Br)ccc2O[C@H]1c1ccc2c(c1)OCO2 was read as IMPase Li inh inactive, HPGD inh inactive and ALDH1A1 inh-1 inactive.
For COc1ccc(S(=O)(=O)NCC2CCCN(C(=O)CC3CCCC3)C2)cc1 (stereo not given) the results were IMPase Li inh inactive, ALDH1A1 inh-1 0.79µM and ALDH1A1 inh-2 0.89µM.
For CCOC(=O)N1CCN(Cc2nc3c(c(=O)n(C)c(=O)n3C)n2Cc2cccc3ccccc23)CC1 the results were PNC assembly inh inactive, IMPase Li inh inactive, IMPase inh inactive, HPGD inh inactive, ALDH1A1 inh-1 0.1µM and ALDH1A1 inh-2 0.04µM.
Screening CCOc1ccc(NC(=O)CN2CCN(CC(=O)c3ccc(OCC)cc3)CC2)cc1 returned PNC assembly inh inactive, IMPase Li inh inactive, IMPase inh inactive, HPGD inh inactive, ALDH1A1 inh-1 1.4µM and ALDH1A1 inh-2 4.5µM.
COc1cc(C(=O)Nc2ccc3oc(-c4ccc(C)c(Br)c4)nc3c2)cc(OC)c1OC was read as IMPase inh inactive.
For O=C1O/C(=C/Br)CCC1c1cccc2ccccc12 (stereo not given) the results were IMPase Li inh inactive, HPGD inh 20µM, ALDH1A1 inh-1 0.5µM and ALDH1A1 inh-2 0.63µM.
Screening Cc1c(Cl)cccc1NC(CC(=O)c1ccccc1)C(=O)O (stereo not given) returned PNC assembly inh -83, IMPase Li inh inactive, HPGD inh inactive, ALDH1A1 inh-1 0.32µM and ALDH1A1 inh-2 inactive.
Screening O=C(CC(Nc1ccccc1Cl)C(=O)O)c1ccccc1 (stereo not given) returned IMPase Li inh inactive, ALDH1A1 inh-1 0.13µM and ALDH1A1 inh-2 inactive.
Screening COC(=O)c1ccc(NC(=O)CSc2ccccc2)cc1 returned PNC assembly inh inactive, IMPase Li inh inactive, HPGD inh inactive and ALDH1A1 inh-1 inactive.
O=C(CN1C(=O)C(=O)c2ccccc21)NCCc1ccccc1 was read as IMPase Li inh inactive, ALDH1A1 inh-1 0.089µM and ALDH1A1 inh-2 0.063µM.
`COc1ccc2c(c1OC)C(=O)N1c3ccccc3N=C(c3ccc([N+](=O)[O-])cc3)CC21` (stereo not given) gave PNC assembly inh inactive, IMPase Li inh inactive, IMPase inh inactive, HPGD inh 35µM and ALDH1A1 inh-1 10µM.
`CCOC(=O)N1CCN(Cc2nc3c(c(=O)n(C)c(=O)n3C)n2Cc2cccc(C)c2)CC1` gave PNC assembly inh inactive, IMPase Li inh inactive, IMPase inh inactive, HPGD inh inactive, ALDH1A1 inh-1 0.079µM and ALDH1A1 inh-2 0.063µM.
`COC(=O)c1c(NC(=O)COc2cc(C)c(Cl)c(C)c2)sc2c1CCCC2` gave IMPase inh inactive.
For Cn1c(SCC(=O)Nc2ccc3c(c2)OCCO3)nnc1-c1ccco1 the results were PNC assembly inh inconclusive, IMPase inh inactive, ALDH1A1 inh-1 0.032µM and ALDH1A1 inh-2 25µM.
For COc1ccc2c(c1)C(c1ccccc1OC)CC(=O)O2 (stereo not given) the results were IMPase Li inh inactive, HPGD inh inactive and ALDH1A1 inh-1 inconclusive.
COCCn1nnnc1C(c1cc2cc(OC)ccc2[nH]c1=O)N1CCC(Cc2ccccc2)CC1 (stereo not given) was read as PNC assembly inh inconclusive, IMPase Li inh inactive, IMPase inh inactive, HPGD inh inconclusive and ALDH1A1 inh-1 inconclusive.
`CC(C)n1cc(/C=C2\NC(=O)N(c3cccc(Cl)c3)C2=O)c2ccccc21` gave PNC assembly inh inactive, IMPase Li inh inactive, IMPase inh inactive, HPGD inh inactive and ALDH1A1 inh-1 inconclusive.
For COc1cc(C)c(C)cc1S(=O)(=O)N1CCN(Cc2ccccc2)CC1 the results were PNC assembly inh inactive, IMPase Li inh inactive, IMPase inh inactive, HPGD inh inactive and ALDH1A1 inh-1 inconclusive.
For COc1ncc2nc(-c3ccc(F)cc3)c(=O)n(-c3ccccc3)c2n1 the results were IMPase Li inh inactive and ALDH1A1 inh-1 inconclusive.
`COC(=O)C1=[N+]([O-])OC(C(=O)OC)C1c1c[nH]c2ccccc12` (stereo not given) gave PNC assembly inh inactive, IMPase Li inh inactive, IMPase inh inactive, HPGD inh inactive and ALDH1A1 inh-1 inactive.
Screening CCc1ccc(NC(=O)C(CC)Sc2nc3cc4c(cc3c(=O)n2Cc2ccco2)OCO4)cc1 (stereo not given) returned PNC assembly inh inactive, IMPase Li inh inactive, IMPase inh inactive, HPGD inh inactive, ALDH1A1 inh-1 0.4µM and ALDH1A1 inh-2 0.22µM.
For CC(C)c1nc(N(C)S(C)(=O)=O)nc(-c2ccc(F)cc2)c1/C=C/C(O)CC(O)CC(=O)O (stereo not given) the results were IMPase Li inh inactive, HPGD inh inactive, ALDH1A1 inh-1 0.22µM and ALDH1A1 inh-2 0.13µM.
O=C(CN1CCN(C2CCCCC2)CC1)Nc1ccccc1-c1ccccc1 was read as PNC assembly inh inactive, IMPase Li inh inactive, IMPase inh inactive, HPGD inh inactive, ALDH1A1 inh-1 6.3µM and ALDH1A1 inh-2 inconclusive.
`Cc1ccc(NCc2ccccc2O)cc1` gave PNC assembly inh inconclusive, IMPase Li inh inactive, IMPase inh inactive, HPGD inh inactive and ALDH1A1 inh-1 inactive.
COCC(=O)NCCSc1c(C)[nH]c2ccccc12 was read as PNC assembly inh inconclusive, IMPase Li inh inactive, IMPase inh inactive, HPGD inh inconclusive and ALDH1A1 inh-1 inactive.
Screening O=S(=O)(Cc1ccc(Cl)cc1)c1ncc(CO)n1Cc1ccccc1 returned IMPase Li inh inactive and ALDH1A1 inh-1 inactive.
For CCN(CC)C(=O)CN1C(=O)C(=O)c2ccccc21 the results were IMPase Li inh inactive, ALDH1A1 inh-1 0.02µM and ALDH1A1 inh-2 0.089µM.

Bioassay records (PubChem)
